Screening results (PubChem)
An excerpt weighted towards active compounds, which were near 6% of everything screened.
DRD3 agonist: qHTS of D3 Dopamine Receptor Agonist: qHTS | D3R DiscoveRx beta-arrestin cells, luminescence, 90 min | actives 0.58% (n = 410,000) | max activation, % | D(3) dopamine receptor (Homo sapiens), P35462; in the data active = max activation above about 30%; also: 0% is about no effect
Target sequence (P35462 whole entry, looked up): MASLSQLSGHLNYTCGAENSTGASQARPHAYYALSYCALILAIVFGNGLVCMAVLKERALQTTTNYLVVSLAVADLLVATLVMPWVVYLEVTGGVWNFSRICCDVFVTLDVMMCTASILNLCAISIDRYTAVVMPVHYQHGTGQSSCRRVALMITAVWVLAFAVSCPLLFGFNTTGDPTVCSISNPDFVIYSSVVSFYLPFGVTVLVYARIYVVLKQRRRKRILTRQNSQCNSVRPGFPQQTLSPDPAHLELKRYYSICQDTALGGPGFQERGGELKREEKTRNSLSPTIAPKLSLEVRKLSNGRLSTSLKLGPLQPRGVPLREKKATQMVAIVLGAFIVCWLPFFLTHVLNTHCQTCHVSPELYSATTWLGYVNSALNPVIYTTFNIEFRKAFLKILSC
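Cells at 1500/well, incubated overnight, then treated with pinned compounds (dopamine as control) for 90 min at 37 degrees C. DiscoveRx reagent added for 30 - 60 minutes at room temperature; luminescence read.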
D1 PAM: Potentiators of Human D1 Dopamine Receptor: qHTS. HEK293 TREx D1 cells, calcium flux, dopamine EC20 potentiation. potentiation, % at 10 µM. actives 0.036% (n = 360,000); in the data active = potentiation above about 30%; also: 0% is about no effect
D1 ag: Allosteric Agonists of the Human D1 Dopamine Receptor: qHTS; HEK293 T-REx D1 cells, calcium flux, agonist mode; activation, % at 2 µM; actives 1% (n = 360,000); in the data active = activation above about 30%; also: 0% is about no effect
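Tetracycline-induced HEK293 TREx D1 cells, force-coupled to calcium signalling, were dye-loaded with a no-wash calcium kit. Compound was pin-added after a 10 s baseline. Fluorescence was read kinetically at 1 cycle/s for 180 s, with calcium rises flagged as agonism.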
D3 antag: qHTS of D3 Dopamine Receptor Antagonist: qHTS; AID 652054, 2013; D3R cells, DiscoveRx beta-arrestin luminescence, antagonist mode; hits give low values; D(3) dopamine receptor (Homo sapiens), P35462; max response, negative = inhibition, %; actives 2.5% (n = 360,000); in the data active = max response below about -50%; inconclusive = no clear call, values can overlap the other calls; also: % is scaled to controls: 0 for no effect and ±100 for the full control effect
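Cells expressing the human receptor were seeded at 1500 cells/well, incubated overnight at 37 degrees C in 5% CO2, then exposed to library compounds with dopamine controls for 90 minutes at 37 degrees C before luminescent detection.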
D1 antag: Antagonist of Human D 1 Dopamine Receptor: qHTS. HEK293 TREx D1 cells, calcium flux, dopamine EC80; hits give low values. actives 3.2% (n = 360,000). activity change, negative = inhibition, % at 10 µM; in the data active = activity change below about -30%; also: % is scaled to controls: 0 for no effect and ±100 for the full control effect
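Compound effects on dopamine-evoked calcium signalling were measured in tetracycline-induced HEK293 Trex D1 cells. Dopamine at EC80 followed a 180 s compound pre-read, and fluorescence was tracked kinetically for 180 s more.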
* marks the source's active call; other numbers are inactive results; ? = inconclusive; nt = no result given.

SMILES	DRD3 agonist	D1 PAM	D1 ag	D3 antag	D1 antag
COc1cc(OC)c(NC(=O)C2=C(C)C(=O)OC23CCCCC3)cc1Cl	-2.7	-4.5	2.4	nt	0.4
Cc1nn(-c2ccccc2)c(Cl)c1CN(C(=O)CCl)c1ccc(Cl)cc1	-10.8	-8.3	2.3	-12.2	-57.3*
Cc1cccc(C)c1OCCCn1ccnc1	-3.3	-3.1	6.7	-11.4	6.2
C/C(=C/CCC(C)[C@H]1CC[C@@]2(C)C3=C(CC[C@]12C)[C@@]1(C)CCC(=O)C(C)(C)[C@@H]1CC3)C(=O)O (some centres undefined)	4.7	-6.5	9.1	?	-33.9*
CCOc1ccc(-c2cn3c(n2)sc2cc(C(=O)NCCc4ccc(OC)c(OC)c4)ccc23)cc1	-12.0	-7.8	2.4	nt	3.8
COc1cc2c(cc1OC)[C@H](Cc1ccc(O)cc1)NCC2	-24.1	-8.5	1.3	-62.4*	-20.3
Cc1ccc(N(CC(=O)NC2CCCC2)C(=O)CCCC(=O)Nc2ccccn2)cc1C	3.8	-7.5	0.7	6.7	-45.8*
C=CCn1c(N)c(C(=O)N2CCN(C)CC2)sc1=S	-34.6	-5.6	1.0	-54.0*	-0.8
COc1ccc(-n2c(SCC(=O)Nc3ccc(Cl)cc3)nc(O)c(Cc3ccccc3)c2=O)cc1	1.6	-0.5	8.0	5.6	-3.3
CCCCOc1ccc(C(=O)Nc2cc(-c3cn4cccnc4n3)ccc2OC)cc1	0.4	-0.8	0.2	nt	12.8
CC(C)CC(=O)Nc1nnc(SCC(=O)Nc2nccs2)s1	-6.2	-1.0	7.2	-12.7	-35.1*
COc1cc(CNCCNC(=O)c2nonc2N)ccc1OCc1ccc(Cl)cc1	5.8	-4.3	69.1*	1.3	-21.7
Cc1ccc(-c2cn3c(n2)sc2cc(C(=O)NCCC4=CCCCC4)ccc23)c(C)c1	-8.4	-4.3	3.8	nt	-1.1
O=C(c1ccccc1)N1CCC(CC2CC(c3cccc(Br)c3)=NO2)(C(=O)NCC2CCCCC2)CC1 (centres undefined)	-47.4	-9.3	1.6	-18.1	-53.2*
COc1ccccc1/C=N/NC(=O)c1ccc(NC(=O)c2ccccc2Br)cc1	0.9	-2.2	10.4	0.9	-27.6
Cc1ccc(N(Cc2cccs2)C(=O)c2ccc(OC(C)C)cc2)cc1	-5.7	1.4	26.6	nt	10.0
COc1ccccc1CCNC(=O)Cc1c(C)c2cc3c(C)coc3cc2oc1=O	7.1	-0.9	2.7	nt	8.3
CN(C)CCNc1nc2c(c(=O)[nH]c(=O)n2C)n1CCCc1ccccc1	5.1	0.1	1.6	-76.1*	10.8
N#Cc1cccnc1N1CCN(C(=O)c2ccc3c(c2)S(=O)(=O)c2ccccc2C3=O)CC1	-5.8	nt	nt	-1.0	nt
Cc1cc(N2CCN(C)CC2)nc2ccc(NC(=S)NCCN3CCc4ccccc4C3)cc12	-20.2	-6.0	3.9	-75.7*	3.9
CCOC(=O)N1CCC(NC(=O)c2ccc3c(c2)N(Cc2cc(C)ccc2C)C(=O)c2ccccc2S3=O)CC1 (centres undefined)	4.1	-2.2	2.6	nt	-0.8
CCN(CC)c1ccc(NC(=O)Cn2nc(C)n3cccc3c2=O)c(C)c1	-10.8	-5.0	-0.3	nt	0.3
N#C/C(=C(/O)c1ccc(Br)s1)c1nc2ccccc2[nH]1	2.6	-6.8	4.0	-26.8	-44.7*
CC(C)(C)OC(=O)N1CCCN(C(=O)Nc2ccc(C(F)(F)F)cc2)CC1	-8.2	-4.0	3.5	8.0	-31.2*
Cc1ccc(NC(=O)COC(=O)c2ccc(CN3CCCC3=O)cc2)c(Cl)c1	1.2	nt	13.2	-8.4	-44.5*
SMILES	DRD3 agonist	D1 PAM	D1 ag	D3 antag	D1 antag
CCCCOc1ccccc1NC(=O)CC1Sc2ccccc2NC1=O (centres undefined)	4.3	-1.9	17.0	nt	-1.9
O=C(CCC(=O)N(CC(=O)NC1CCCC1)C1CCCCC1)Nc1ccccn1	0.2	-6.8	8.0	-8.1	-46.3*
CCCCN(C)C(=O)Cn1c(SCC(=O)Nc2ccc(C)c(C)c2)nc2ccccc21	-1.8	2.6	2.4	nt	4.6
O=C(CN1C(=O)COc2ccc(S(=O)(=O)Nc3ccccc3)cc21)Nc1cccc(Cl)c1	-12.2	-1.0	3.9	nt	-2.8
COc1ccc(CCNc2ncnc3onc(C)c23)c(OC)c1	9.9	-7.0	23.7	nt	-45.4*
COc1ccc(OCC(=O)N(Cc2cccc(OC)c2)C2CCS(=O)(=O)C2)cc1 (centres undefined)	10.0	-0.5	0.8	nt	-5.4
CC(=O)Oc1ccc2c(c1)O/C(=C\c1ccncc1)C2=O	-4.6	0.0	65.2*	-21.8	-2.1
CC(C)OC(=O)CSc1nnc(-c2ccncc2)n1N	-4.9	-1.6	1.7	7.1	-3.7
O=C(Nc1cc(C(F)(F)F)ccc1N1CCOCC1)C1=NN(c2ccccc2)C(=O)CC1	-1.0	7.2	1.6	1.0	-3.2
CC(C)CC1Nc2ncnc(N3CCN(c4ccccn4)CC3)c2N(Cc2ccccc2)C1=O (centres undefined)	-9.3	nt	nt	-22.6	nt
CC1(C)C(C=C(Cl)Cl)C1C(=O)Nc1ccc([N+](=O)[O-])cc1 (centres undefined)	-8.6	-7.0	6.0	?	-31.0*
CC(C)(C)c1ccc(O)c(N=Cc2cc3c(cc2[N+](=O)[O-])OCO3)c1	7.8	-3.0	1.8	-7.1	3.9
COc1cc(NC(=O)c2cc([N+](=O)[O-])ccc2NC(=O)CNC2CCCCC2C)cc(OC)c1 (centres undefined)	48.7*	1.9	3.4	17.4	4.9
NC(=O)c1cc(S(=O)(=O)Nc2cccc(F)c2)co1	5.7	2.9	1.4	3.7	-45.8*
Cc1ccccc1S(=O)(=O)N1[C@@H](c2ccccc2)C(C(=O)O)=CC[C@H]1c1ccc(Cl)cc1	-29.6	-6.6	-0.7	-55.9*	-12.1
CC(C)C(=O)Nc1ccc(-c2csc(-c3ccccc3)n2)cc1	1.8	-3.0	1.0	-10.8	-38.0*
CC(C)CN1CCc2nc(N3CCN(C)CC3)ncc2C1	-12.0	-1.0	2.9	nt	-8.1
CCCC1(c2ccccc2)NC(=O)N(CC(=O)c2[nH]c(C)c(C(=O)OCC)c2C)C1=O (centres undefined)	-0.8	3.7	39.3*	-0.8	42.3
CC(=O)c1cccc(CN2CCN(Cc3ccccc3)C(CCO)C2)c1 (centres undefined)	-15.5	7.3	0.1	-27.8	-6.6
COc1ccc(-n2nnnc2C(c2cc3ccccc3o2)N2CCN(C/C=C/c3ccccc3)CC2)cc1 (centres undefined)	-20.1	nt	nt	-97.5*	nt
CCOC(=O)c1c(NC(=O)c2cccs2)sc(C)c1CC	-0.9	0.4	5.1	16.3	5.0
